Only some compounds are listed: those with a hit (about 11% of all), similar ones and a draw of the others.
ALDH1A1 block: qHTS Assay for Inhibitors of Aldehyde Dehydrogenase 1 (ALDH1A1); Aldehyde dehydrogenase 1A1 (Homo sapiens), P00352; Potency, µM (top dose mostly 75.3 µM), most hits filed as inhibitors; Purified ALDH1A1, NADH fluorescence, propionaldehyde substrate; hit rate 7.3% among 220,000
PNC assembly inh: High Content Assay for Compounds that inhibit the Assembly of the Perinucleolar Compartment; activity change (PNC), negative = inhibition, % at 10 µM; hit rate 3.1% among 140,000; PC3M PTB-GFP, PNC prevalence imaging, 16 h; active compounds read low;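 active = readout at or below -70, meaning at least 70% loss of cells showing the perinucleolar compartment, a nuclear body marking cancer cells; inconclusive = readout between -30 and a set limit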
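Compounds are pinned in duplicate onto adhered PC3M cells stably expressing GFP-tagged PTB and incubated 16 h at 37 C. Cells are then fixed, nuclei stained with Hoechst, and PNC-positive cells counted.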
HPGD inh: qHTS Assay for Inhibitors of HPGD (15-Hydroxyprostaglandin Dehydrogenase); 15-hydroxyprostaglandin dehydrogenase [NAD(+)] (Homo sapiens), P15428; hit rate 4.3% among 150,000; Potency, µM, actives largely listed as inhibitors; purified HPGD, NADH fluorescence kinetic, PGE2 substrate
Target sequence (P15428 whole entry, looked up): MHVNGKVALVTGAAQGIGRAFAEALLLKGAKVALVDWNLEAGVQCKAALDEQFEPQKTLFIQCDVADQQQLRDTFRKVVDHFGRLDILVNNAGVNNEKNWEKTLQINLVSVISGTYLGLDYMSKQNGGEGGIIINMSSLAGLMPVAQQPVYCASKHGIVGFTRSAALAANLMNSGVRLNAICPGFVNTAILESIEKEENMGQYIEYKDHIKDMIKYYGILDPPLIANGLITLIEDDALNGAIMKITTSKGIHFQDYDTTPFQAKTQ
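NADH formation kinetics: reaction with 30 uM PGE2 and 1 mM NAD+ (final), 20 nM enzyme, Tris-HCl pH 8 with Tween 20, after 15 min compound preincubation at room temperature. Fluorescence change, last versus first of five reads.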
A number is an active result; . = inactive; ? = inconclusive; / = no result shown; [ ] = dose if it differs, or a comment. Unless noted, calls follow the shape of the dose curve; as a rule, active = well fitted inhibition curve with a large enough effect (not every such curve was filed as active); inconclusive = small, poorly fitted or top-dose-only effect, or another doubt; inactive = no such curve, though single readings can be large or run the other way.

SMILES	ALDH1A1 block	PNC assembly inh	HPGD inh
COc1ccc(OC)c(-n2c(C)cc(C=O)c2C)c1	5.6µM	/	/
COc1cc(OC)cc(C(=O)NNC(=S)Nc2ccccc2OC)c1	22.4µM	.	.
COc1ccc(Cn2nnnc2C(c2cccs2)N2CCOCC2)cc1 (centres undefined)	.	.	.
Cc1ccc(S(=O)(=O)Cn2nnnc2C(CC(C)C)N2CCN(C)CC2)cc1 (centres undefined)	.	/	/
COc1ccc(OC)c(-n2c(-c3cc(-c4ccccc4)n[nH]3)n[nH]c2=S)c1	.	.	?
COCCNC(=O)c1ccc(N2CCCCC2)c(NS(=O)(=O)c2ccc(C)cc2)c1	8.9µM	.	.
O=C(Nc1ccc(-c2nc3ccccc3s2)c(OC(=O)c2ccccc2)c1)c1ccccc1	?	.	?
O=C1c2cccnc2-c2ncccc21	.	.	.
C/C(=N\OCC(=O)Nc1c(C)cc(C)cc1C)c1ccc2c(c1)OCCO2	.	.	.
COc1cc(C(=O)Nc2ccc(NC(C)=O)cc2)ccc1OCc1ccccc1	.	/	/
COc1cc(C(=O)n2nc(C)cc2C)ccc1O	.	?	.
Cc1[nH]nc(N=CC2=C(O)CC(C)(C)CC2=O)c1-c1ccc(Cl)cc1	14µM	.	.
CN1CCC2(CC1)CCN(C(=O)c1cc(C(F)(F)F)cc(C(F)(F)F)c1)CC2	.	/	.
CC(C)(C)c1cc(NC(=O)COC(=O)c2ccc3c(=O)n4c(nc3c2)CCC4)n(-c2ccccc2)n1	4µM	.	.
N#CC1=C(N)C2=CCCC[C@H]2[C@H](c2ccc(Br)cc2)C1(C#N)C#N	13µM	.	.
CCOC(=O)N1CCC(N(CCN(C)C)C(=S)Nc2cc(Cl)ccc2C)CC1	.	/	/
CCOc1ccccc1C(C(=O)NC1CCCC1)N(Cc1ccco1)C(=O)CNC(=O)c1ccco1 (centres undefined)	1.78µM	.	.
O=C(c1ccc2c(c1)OCO2)N1CCN(c2ncccn2)CC1	.	.	.
COc1ccc(C(C(=O)NC2CCCC2)N(C(=O)c2ccoc2C)c2ccc(C)c(C)c2)cc1 (centres undefined)	?	?	.
O=C(CCCCCn1c(=S)[nH]c2ccc(Br)cc2c1=O)NCC1CCCO1 (centres undefined)	.	.	2.82µM
O=C1C=C(O)CC(c2ccco2)C1 (centres undefined)	.	.	.
CC(=O)Nc1sc(C)c(C)c1C(=O)OC(C)C	22.4µM	?	.
O=C1C(Cl)=C(NCCCO)C(=O)c2ccccc21	.	.	.
CCc1ccccc1NC(=O)CN(C)C(=O)CSc1nn(-c2ccccc2)c(=S)s1	?	.	.
O=C(c1ccco1)N1CCN(C(c2ccccc2F)c2nnnn2Cc2cccs2)CC1 (centres undefined)	18µM	.	.
SMILES	ALDH1A1 block	PNC assembly inh	HPGD inh
CC(=O)Nc1sc2c(c1C(c1cccc(Cl)c1)N1CCN(CCO)CC1)CCCC2 (centres undefined)	.	/	/
CC1=CC(c2ccccc2)n2nc(N3C(=O)CCC3=O)nc2N1 (centres undefined)	?	-94.1	?
Cc1cc(C2=NNC(=NC3CC3)SC2)c(C)n1-c1c(C)n(C)n(-c2ccccc2)c1=O	25µM	.	.
CC(=O)c1sc2nc(-c3cccs3)cc(C(F)(F)F)c2c1N	?	.	.
COc1ccc(C)cc1NC(=O)C(Sc1nncn1C)c1ccccc1 (centres undefined)	.	/	/
COC(=O)Nc1ccc(OC)c(OC)c1	.	?	.
CC(=O)OCc1ccco1	22µM	/	.
CC1CC(C)CN(c2nc3c(c(=O)n(C)c(=O)n3C)n2C)C1 (centres undefined)	.	.	.
C=CCn1c(SCc2nc3sc4c(c3c(=O)[nH]2)CCCC4)nc2ccccc2c1=O	?	.	.
O=c1/c(=C/c2ccco2)sc2n1CN(c1ccccc1)CN=2	.	.	.
O=C(NCc1ccco1)C1CCN(c2nc3ccccc3n2Cc2ccccc2F)CC1	28.2µM	?	.
O=C(CSc1ncn[nH]1)NC12CC3CC(CC(C3)C1)C2	.	.	.
C/C(=N\NC(=O)C(=O)N/N=C(\C)c1cccc(O)c1)c1cccc(O)c1	.	/	/
COc1ccc(C(=O)NN2CC(O)=C(c3nc4ccccc4n3C)C2=N)cc1OC	.	.	.
Cc1ccc(CSC(N)=Nc2ccccc2)cc1C	.[13.5 µM]	/	.
COc1ccc(/C=C2\N=C(C)N(c3ccc(C(=O)O)cc3)C2=O)cc1OC	.	.	.
COc1ccc(CN2CCCC(C(=O)N3CCCC3)C2)cc1 (centres undefined)	.	.	.
O=[N+]([O-])c1ccc(N2CCN(S(=O)(=O)c3ccc4ccccc4c3)CC2)cc1NCC1CCCO1 (centres undefined)	.	.	.
S=C(NCc1ccco1)Nc1cc(-c2ccccc2)[nH]n1	1.1µM	/	/
CSc1nnc(-c2ccc(S(=O)(=O)N3CCCC3)cc2)n1C	?	.	?
CCOc1ccc(-c2csc(Cn3c(CN4CCN(C)CC4)nc4ccccc4c3=O)n2)cc1	14µM	.	/
N#C/C(=C/c1ccc2c(c1)OCO2)C(=O)Nc1ccc(O)cc1	.	/	/
O=C(CN1CCN(C(=O)c2ccco2)CC1)Nc1ccccc1-c1ccccc1	6.3µM	?	.
CCC(C)(C)n1nnnc1C(c1cccnc1)N1CCCc2ccccc21 (centres undefined)	?	?	.
O=C(Nc1ccc(N2CCOCC2)cc1)c1ccc(S(=O)(=O)N2CCCCC2)cc1	0.11µM	?	/
SMILES	ALDH1A1 block	PNC assembly inh	HPGD inh
Cc1nc(N/C(N)=N/S(=O)(=O)c2ccc([N+](=O)[O-])cc2)nc2ccccc12	?	.	.
O=C(Cc1ccccc1)N/N=C/c1cccc([N+](=O)[O-])c1	.	/	/
CCOC(=O)N1CCN(S(=O)(=O)c2cc(OCC)ccc2OCC)CC1	.	.	.
Cc1cc(C)c2oc(C(=O)Nc3ccc(S(=O)(=O)N4CCCC(C)C4)cc3)cc(=O)c2c1 (centres undefined)	.	.	.
CCOC(=O)Nc1ccc2c(c1)nc(CN1CCCCC1)n2C	.	/	/
COc1ccc(C/C(=N\O)c2ccc(OC)cc2)cc1	.	?	.
O=C(Nc1ccccc1)N1CC2(CCN(S(=O)(=O)c3ccccc3)CC2)C1	.	/	.
CNC1CCC(c2ccc(Cl)c(Cl)c2)c2ccccc21 (centres undefined)	.	/	.
CCOC(=O)c1c(C)[nH]c(C)c1C(=O)CN1C(=O)NC(CC(C)C)C1=O (centres undefined)	.	-94.3	.
COc1ccc(OC2C(=O)N(c3ccc(C)c(C)c3)C2c2ccc(OC)c(OC)c2)cc1 (centres undefined)	.	?	.
O=C(CSc1ccc(Cl)cc1)N1CCCC1	.	/	/
CNC(=O)COC(=O)[C@@H](Nc1ccc(S(=O)(=O)N2CCOCC2)cc1[N+](=O)[O-])C(C)C	?	-113	.
COc1ccc(C(=O)N2CCCC2)cc1	.	.	6.3µM
O=c1cnc2cnc(OCc3ccccc3)nc2n1CCc1ccccc1	?	/	.
